NPR1 antag: human Npr1 receptor antagonism; Potency, µM (series often up to 46.3 µM), for the others: at the highest dose activity change, negative = inhibition, hits mostly inhibitors; HEK293 hNpr1 GloSensor cGMP, ANP-stimulated luminescence; AID 1347048; P16066; hit rate 1.6% among 76,000; calls by dose curve; further: nearly all actives have a fitted effect of over 60% in size
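HEK293 cells stably expressing human Npr1 and cGMP GloSensor pGS-40F, loaded 2 h with 2% GloSensor reagent, given compound 30 min at room temperature. Luminescence read before and 20 min after 0.1 nM hNppA.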
HEK cytotox: kills HEK 293 cells. HEK 293 viability, ATP luminescence (CellTiter-Glo), 48-72 h. Potency, µM (highest dose often 115 µM), without a hit: at the highest dose activity change, negative = cytotoxicity, usual class: inhibitors. hit rate 6.6% among 94,000. AID 1345083; further: nearly all actives have a fitted effect of over 60% in size
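Read-out: CellTiter-Glo ATP luminescence. Cells: HEK 293, 250 cells/well. Exposure: 48 or 72 hr, 37 degree Celsius.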
FLuc inh: blocks purified firefly luciferase enzyme activity | Potency, µM (top dose mostly 115 µM), usual class: inhibitors | P08659 | purified P. pyralis luciferase, luminescence, biochemical | hit rate 2.5% among 76,000; further: nearly all actives have a fitted effect of over 65% in size
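Biochemical qHTS: compound (6-point titration) added to 10uM D-luciferin plus 10uM ATP in Tris acetate pH 7.5 buffer with Mg, Tween-20 and BSA, then purified enzyme at 10nM; light output imaged.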
3T3 cytotox: kills NIH 3T3 cells | NIH 3T3 viability, CellTiter-Glo ATP luminescence, 48-72 h | Potency, µM (titrated, usually from 96.7 µM), without a hit: at the top dose activity change, negative = cytotoxicity, usual class: inhibitors | hit rate 4.3% among 94,000; further: nearly all actives have a fitted effect of over 55% in size
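ATP-dependent luminescence (CellTiter-Glo) served as the viability signal for NIH 3T3 cells treated with compound for 48 or 72 hr at 37 °C.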
Numbers without * were called inactive; i = inactive; u = inconclusive; x = no result given; [ ] = remark or other dose. A selection: hits, their analogues and other compounds. The true share with any hit is near 11%. Unless noted, the call rests on the fitted dose curve; in most records, active means well fitted curve in the direction sought with a large enough effect; inconclusive means small, poorly fitted or top-dose-only effect, or another doubt; inactive means no such curve, though single readings can be large; an effect the other way counts as inactive or inconclusive. On the % scale 0 is the no-effect control and ±100 the full control effect; potency means the concentration at half of the fitted maximal effect.

SMILES | NPR1 antag | HEK cytotox | FLuc inh | 3T3 cytotox
O=C(Nc1cc(-c2ccncc2)nn1-c1ccccc1)C1CC1 | x | 2%[172 µM] | x | u
COC1CN(C2CCN(C(=O)c3ccncc3)CC2)C12CCOCC2 (stereo not given) | x | 1% | x | -9%
Cc1noc(C)c1-c1cc2cc(CN(C)C)oc2c(Nc2ccncn2)n1 | -3%[70.6 µM] | u | i | 45µM*
CCn1ncc(NC(=O)Cn2ncc3cc(-c4ccc(C(=O)N(C)C)cc4)ccc32)n1 | -12% | 45µM* | 6.3µM* | -21%
O=C(c1ccc(Cn2ccnc2)o1)N1CC[C@@H]2CN(Cc3ccccc3)[C@@H]2C1 | x | 3% | x | -1%
COC(=O)CNC(=O)c1nc2cccnc2n(-c2ccc(OC)cc2)c1=O | x | -4% | x | -15%
CCc1nc2c(c(-c3ccc(Cl)cc3)n1)CCN([S+](=O)([O-])c1ccccc1)CC2 | -16% | 35µM* | i | u
O=C(NC1CCCC1)N1CC(Oc2ccc(-c3nc(-c4ccccc4)no3)cc2)C1 | 0.32µM* | u | u | -21%
O=C1[C@@H]2C[C@@H](CN2C2CCOCC2)Oc2ccccc2N1Cc1ccc(OC(F)(F)F)cc1 | -5% | u | i | u
O=C(Nc1ccccc1)N1CCCC(Cn2c(C3CC3)nc3cccnc32)C1 (stereo not given) | 7% | -2% | i | -18%
O=C(NCC1CN(CC2CC2)CC12CN(c1ccccc1)C2)c1ccccc1 (stereo not given) | -16%[70.6 µM] | u | i | 89µM*
COc1ccc(C(=O)N2CCC(Cc3nc(C(C)C)no3)CC2)cc1 | u | u | i | u
Cc1cc(C2CC(C(=O)NCCc3ccccc3)CN(C(=O)NC(C)C)C2)ccc1F (stereo not given) | 3% | 40µM* | i | u
Cc1ccsc1C(=O)N1CCC2(CC1)CC(N(Cc1ccc(F)cc1)C1CC1)CCO2 (stereo not given) | -25% | u | i | u
O=C(NCc1ccc(F)cc1)N1CCc2nnc(C3CC3)n2CC1 | x | -22% | x | u
COc1ccc(C(=O)N2CCOCC3(CN(Cc4cc(F)ccc4F)C3)C2)cc1OC | 9%[70.6 µM] | 112µM* | i | u
F[C@@H]1CN(Cc2cccnc2)C[C@@H]1OCc1nc2ccc(C(F)(F)F)cc2[nH]1 | -12%[70.6 µM] | u | i | -36%[138 µM]
CC(C)C[C@@H]1N[C@H](C(=O)NCc2ccco2)Cc2c[nH]c3cccc1c23 | 4%[70.6 µM] | 35µM* | i | 100µM*
O=C1c2c(nc(COc3ccccc3)n2Cc2ccccc2)NCCN1CCOc1ccccc1 | -25% | 32µM* | i | u
O=C(NCCc1ccccc1)C1CCCN(Cc2cccc(-c3ccsc3)c2)C1 (stereo not given) | x | u | x | 40µM*
COc1ccc(CN(C(=O)c2ccco2)c2ccc(CC(=O)NC(C)c3ccccc3)cc2)cc1 (stereo not given) | -26% | u | i | u
O=C(NC1CCN(c2cc(-c3cccs3)[nH]n2)CC1)c1cccc(Cl)c1 | 0% | 45µM* | i | u
C[C@@]12CO[C@@H](Cc3ccccc3)O[C@@H]1CC[C@]1(C)C2CC[C@@H](O)[C@H]1CC(=O)NCc1cc(F)cc(F)c1 (stereo not given in full) | -15% | 40µM* | i | 40µM*
CC1(C(=O)NCc2ccccc2)CN(Cc2ccccc2)Cc2ccc(N3CCOCC3)nc21 (stereo not given) | -19% | 50µM* | i | u
O=C(NC1CCCCCC1)c1ccc2oc(-c3ccncc3Cl)nc2c1 | x | -27%[172 µM] | x | 0%[138 µM]
SMILES | NPR1 antag | HEK cytotox | FLuc inh | 3T3 cytotox
COc1ccc(-c2[nH]nc3ncc(C(=O)NCc4ccc(F)cc4)nc23)c(C)c1 | -19%[70.6 µM] | 32µM* | i | 22µM*
O=C(c1ccoc1)N1CC(Oc2cccc(-c3nc(-c4ccccc4)no3)c2)C1 | 5% | u | u | u
COc1ccc(-c2nc(-c3ccccc3)nc3c2CN(C(=O)C2CCCC2)CC3)cc1 | 5% | 35µM* | i | u
COc1cc(OC)cc(C(=O)NC2CCCN(c3cc(-c4ccc(F)cc4)[nH]n3)C2)c1 (stereo not given) | -12% | 45µM* | u | u
Cc1nnc2ccc(N3CCN(C(=O)c4cccnc4)CC3)nn12 | x | -1%[172 µM] | x | -11%[138 µM]
COc1cccc(S(=O)(=O)N2CCC3(CC2)CC(OC)CCO3)c1 (stereo not given) | -7% | 16% | i | 3%
Fc1ccc(CN2CC[C@H](c3nc4ccc(C(F)(F)F)cc4[nH]3)C2)cc1F | u | 10µM* | i | 13µM*
COc1ccc(CN2C[C@H]3CN(Cc4ccc(Cl)cc4)CCN3C2=O)cc1 | u | 71µM* | i | u
Cn1ncc2c(C(=O)Nc3cccc(Cl)c3)cc(-c3cccc(F)c3)nc21 | x | 35µM* | x | u
N#Cc1cccc(-c2c(C(=O)NC3CC3)nc3sccn23)c1 | x | i | x | i
Cc1ccc([S+](=O)([O-])NC2CCCN(Cc3cccc(-c4ccc(C)c(Cl)c4)c3)C2)cc1 (stereo not given) | x | 28µM* | x | u
O=C(c1ccc(C(F)(F)F)cc1)N1CCN(C(=O)c2nc3cccnc3n(C3CCCC3)c2=O)CC1 | x | -22% | x | u
COc1ccc(Nc2ccnc(N3CCCC(C(=O)N4CCCC(C)C4)C3)n2)cc1 (stereo not given) | x | u | x | 45µM*
CC1=C[C@@H](CN(C)CCC#N)[C@H](C(C)C)C[C@H]1Cc1nnc(-c2ccccc2F)o1 | u | 79µM* | i | u
CC(C)NC(=O)N1CCN2C(=O)c3cc(-c4ccc5c(c4)OCO5)ccc3NC(=O)[C@H]2C1 | -4% | u | i | -7%
Cc1noc(C)c1[S+](=O)([O-])N1CCC(C(=O)N2CCC(N3CCOCC3=O)CC2)CC1 | x | i | x | i
O=C(Cc1c[nH]c2ccccc12)N1CCCN(c2cc(-c3ccc(Cl)cc3)[nH]n2)CC1 | u | 45µM* | i | 35µM*
COc1ccccc1C(=O)Nc1cccc(-c2nnc3n2CCCC3)c1 | 3% | -4% | u | -24%
Cc1ccc(CN2CCc3nc(C(=O)Nc4cccnc4)oc3CC2)o1 | -10%[70.6 µM] | u | u | -21%[138 µM]
Cc1ccc(NC(=O)C2CCN(C(=O)c3ncn4c3COC(c3ccc(F)cc3)C4)CC2)c(Cl)c1 (stereo not given) | -24% | 0% | 25µM* | 0%
COc1ccc(C(=O)N2CCCC(c3nc(-c4ccccc4)no3)CCNC(=O)CC2)c(OC)c1 (stereo not given) | -3% | u | u | -21%
Cc1ccc2c(n1)N(C)[C@H](CO)CCN(Cc1ccc(C(F)(F)F)cc1)C2 | -11%[70.6 µM] | 35µM* | i | 63µM*
O=C([C@H]1C[C@H](Oc2ccccc2)CN1C(=O)COc1ccc(F)cc1)N1CCOCC1 | -6% | i | i | 3%
